High-throughput results from PubChem.
Most compounds without a hit are left out; they make up all but 4.6% or so of the library.
hgDAF-12 ag – activates the H. glycines DAF-12 receptor ligand-binding domain. HEK293 GAL4-hgDAF12 UAS-luciferase reporter, agonist luminescence; normalized to butyrate control. activation, % at 6.8 µM. 1.8% of 370,000 active. AID 687014;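 active = activation above a cutoff set at the mean of all screened compounds plus 3 SD, cut at about 10% in these data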
Wee1 stabilizer – inhibitors of human Wee1 degradation; HeLa Luc-Wee1K328M stability, luciferase luminescence; 100% = proteasome inhibitor MG132 effect; reporter increase, % at 5 µM; 1.2% of 220,000 active; P30291;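 active = activation above the mean of all tested compounds plus 3 SD, set per screening run, cut at about 8.8% in these data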;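 note: cells exposed to compound for 20 h before luminescence read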
ssDAF12 agonist – activators of S. stercoralis DAF-12 nuclear receptor; HEK293 ssDAF-12/GRIP1 lit1-tk-luc reporter, luminescence; % of 3 µM dafachronic acid response; 1% of 370,000 active; activation, % at 6.8 µM; AID 652126;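 active = activation above the mean over all tested compounds plus 3 SD, cut at about 0.9% in these data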
hcDAF-12 act – activates DAF-12 receptor from parasite H. contortus. activation, % at 6.8 µM. HEK293 hcDAF-12 lit1-tk-luc reporter, luminescence; 0% DMSO, 100% Δ7-dafachronic acid. 1.4% of 370,000 active;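 active = activation above the mean of all tested compounds plus 3 SD, cut at about 5.5% in these data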
DAX1 inh-1 – blocks DAX1 repression of SF-1 activated StAR promoter | HEK293T StAR-luciferase reporter, SF-1/DAX-1 repression relief | inhibition, % at 6.8 µM | 1.1% of 370,000 active | AID 652010;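 active = inhibition above the mean over all tested compounds plus 3 SD, cut at about 3.6% in these data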;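 note: higher inhibition means more luminescence from relief of DAX-1 repression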
DAX1 inh-2 – inhibits human nuclear receptor DAX1. P51843. HEK293 Gal4-DAX1 luciferase reporter, luminescence. inhibition, % at 6.75 µM. 0.99% of 340,000 active;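 active = inhibition above the mean over all tested compounds plus 3 SD, cut at about 4.2% in these data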;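 note: inhibition shows as a rise in luminescence from relieved DAX1 repression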
Target sequence (P51843 207-470 limits assumed): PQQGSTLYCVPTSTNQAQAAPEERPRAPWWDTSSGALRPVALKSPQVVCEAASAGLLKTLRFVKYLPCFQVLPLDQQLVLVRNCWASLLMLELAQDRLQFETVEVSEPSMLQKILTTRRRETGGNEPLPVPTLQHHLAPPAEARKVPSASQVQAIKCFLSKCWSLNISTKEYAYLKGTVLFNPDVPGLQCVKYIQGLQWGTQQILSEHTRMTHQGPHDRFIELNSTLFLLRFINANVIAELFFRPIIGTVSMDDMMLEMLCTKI
Of the large screens only hits and unclear results are named; the others gave an inactive call.

Nc1ccc2nc(SCc3ccccc3F)sc2c1	ssDAF12 agonist 1.0
CC(C)Sc1nc(SCC(=O)O)c2c3c(sc2n1)COC(C)(C)C3	none
COc1cccc(Cn2c(C(C)n3c(C)nc4ccccc43)nc3ccccc32)c1 (centres undefined)	none (no result: Wee1 stabilizer, DAX1 inh-2)
CCCC(=O)NC(=S)Nc1nc(-c2ccc(OC)cc2)cs1	DAX1 inh-2 4.7
COCCCNC(=O)c1ccc(OC)c(OC2CCN(C(C)C)CC2)c1	DAX1 inh-2 5.2 (no result: Wee1 stabilizer)
N/C(=N\OC(=O)c1ccc2c(c1)OCO2)c1cccc(Br)c1	none
Cc1ccccc1NS(=O)(=O)c1ccc(C(=O)NCC2(N3CCOCC3)CCCCC2)cc1	none (no result: Wee1 stabilizer)
Cc1cn([C@H]2C[C@H](O)[C@@H](/C=C/C(=O)NCc3ccc(N(C)C)cc3)O2)c(=O)[nH]c1=O	none (no result: Wee1 stabilizer, DAX1 inh-2)
Cc1ccc(-c2csc(NC(=O)c3cccc(S(=O)(=O)N4CCN(C)CC4)c3)n2)cc1	none
O=C(NNC1=C(C(=O)C(F)(F)F)CCC1)c1ccccc1O	ssDAF12 agonist 1.0, hcDAF-12 act 5.6
O=C(Nc1nccs1)c1ccc(CSc2ccccc2)o1	DAX1 inh-1 6.2 (no result: Wee1 stabilizer)
O=C(Nc1ccccc1)n1ccc(-c2ccc(-n3ccnc3)cc2)n1	hgDAF-12 ag 12.1 (no result: DAX1 inh-2)
Cc1cc(C)c2sc(NC(=O)c3ccc(N4C(=O)CCC4=O)cc3)nc2c1	none
CC(=O)N/C(N)=N/c1nc2cc(C)ccc2o1	hgDAF-12 ag 11
COc1ccc(Cl)cc1NC(=O)/C=C\C(=O)O	ssDAF12 agonist 0.9
O=C(Nc1ccccc1F)c1ccc2nc(N3C(=O)CCC3=O)sc2c1	DAX1 inh-2 7.1
COc1ccc(/C=N/NC(=O)c2ccccc2OC)cc1COc1ccc(C)cc1	hcDAF-12 act 5.6 (no result: Wee1 stabilizer)
COc1ccc(-c2csc(Nc3ccccc3)[n+]2Cc2ccccc2)cc1	ssDAF12 agonist 0.9
CCOC(=O)CC1CCCCN1Cc1cn[nH]c1-c1ccc(F)cc1F (centres undefined)	DAX1 inh-2 4.7
Cc1nnc(SCC(=O)N2CCN(C(=O)c3ccco3)CC2)n1C	DAX1 inh-2 4.7 (no result: Wee1 stabilizer)
COc1ccc(OCC(=O)N/N=C2\CCc3ccccc32)cc1	none
CCOC(=O)c1c(NC(=O)CSc2nc3ccccc3s2)sc(C(C)=O)c1C	none
Cc1ccc(NC(=O)C=NOCC(=O)Nc2cc(C)cc(C)c2)cc1	none (no result: Wee1 stabilizer)
O=C(Nc1ccc(/C=C/c2nc3ccccc3o2)cc1)c1cccc(C(F)(F)F)c1	none
COc1ccc(C=NCCc2ccc(OC)c(OC)c2)cc1OC	none (no result: Wee1 stabilizer)
COC(=O)[C@]12CCCCC=C1N(Cc1ccc(Cl)cc1Cl)C(=O)[C@H](CC(=O)NCc1cccs1)C2	none (no result: Wee1 stabilizer, DAX1 inh-2)
O=C(CC(=O)Nc1ccccc1)Nc1ccccc1	DAX1 inh-2 4.3 (no result: Wee1 stabilizer)
COCCNC(=O)C(=O)NNS(=O)(=O)c1ccc2ccccc2c1	none
Cc1nc(NC(=O)c2ccc([N+](=O)[O-])cc2Cl)sc1C(=O)N(C)C	none
CCOC(=O)C(=NO)C1=CSC2=NNC(C)(C)N12	none (no result: Wee1 stabilizer)
O=C(N/N=C/c1ccc(O)cc1)c1csc2c1CCCC2	hgDAF-12 ag 11
O=C(NC(=S)NCCN1CCOCC1)c1ccc(F)cc1	none
CCOc1ccc(/C=C/C(=O)N2CCOCC2)cc1OC	none (no result: Wee1 stabilizer)
Nc1cc2c(cc1Br)-c1c(C(=O)O)cccc1C2O (centres undefined)	none (no result: Wee1 stabilizer)
COc1cc2c(cc1NC(=O)COC(=O)C(CCSC)NC(=O)c1ccccc1Cl)oc1ccccc12 (centres undefined)	ssDAF12 agonist 2.5
COc1ccc(C(=O)COc2ccc(C)cc2NC(C)=O)cc1	hgDAF-12 ag 10 (no result: DAX1 inh-2)
CCSc1nnc(NC(=O)c2ccc3nc[nH]c3c2)s1	hgDAF-12 ag 13 (no result: Wee1 stabilizer)
CC(=O)c1ccc(NC(=O)C2CCCN2S(=O)(=O)c2ccc(F)cc2)cc1 (centres undefined)	none
